# Reference: PMC5540273 (PLoS ONE, 2017)
# Legend:
# Settings in all cases: concentration: 1 μM, replicates: in singlicate; n = 1
# MRCKB = test system: T1, MRCKB
# T1 construct: gene CDC42BPB
# MST1R = test system: MST1R
# MST1 = test system: T2, MST1
# T2 construct: gene STK4
# MST2 = test system: T3, MST2
# T3 construct: gene STK3
# MST3 = test system: T4, MST3
# T4 construct: gene STK24
# MST4 = test system: MST4
# MTOR = test system: MTOR
# MUSK = test system: MUSK
# MYLK2 = test system: MYLK2
# MYLK4 = test system: MYLK4
# MYLK = test system: MYLK
# MYO3A = test system: MYO3A
# MYO3B = test system: MYO3B
# NDR1 = test system: T5, NDR1
# T5 construct: gene STK38
# NDR2 = test system: NDR2
# NEK10 = test system: NEK10
# NEK11 = test system: NEK11
# NEK1 = test system: NEK1
# NEK2 = test system: NEK2
# NEK3 = test system: NEK3
# 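Note: KINOMEscan kinase panel screen.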
Compound,%Inh (MRCKB),%Inh (MST1R),%Inh (MST1),%Inh (MST2),%Inh (MST3),%Inh (MST4),%Inh (MTOR),%Inh (MUSK),%Inh (MYLK2),%Inh (MYLK4),%Inh (MYLK),%Inh (MYO3A),%Inh (MYO3B),%Inh (NDR1),%Inh (NDR2),%Inh (NEK10),%Inh (NEK11),%Inh (NEK1),%Inh (NEK2),%Inh (NEK3)
Cc1ccc(Oc2ccc(Nc3ncnc4cc[nH]c34)cc2C)cn1,0%,35%,0%,15%,3%,0%,0%,0%,18%,19%,38%,9%,28%,8%,0%,0%,0%,0%,2%,20%
Cc1cccc(-c2cc(-c3c[nH]nc3-c3ccccn3)ccn2)c1 [GW679395],0%,60%,0%,0%,4%,0%,10%,0%,0%,2%,32%,7%,0%,15%,0%,24%,0%,0%,0%,3%
O=C1NC(=O)C(c2ccccc2)=C1Nc1cccc(O)c1 [SB-390534],0%,20%,7%,24%,0%,9%,0%,8%,16%,15%,37%,17%,21%,0%,0%,0%,16%,0%,16%,30%
Cc1ccccc1COc1cc(-n2cnc3cc(Cl)ccc32)sc1C(N)=O [GW813349],0%,0%,0%,12%,0%,0%,18%,0%,0%,24%,5%,0%,0%,3%,1%,0%,0%,0%,5%,13%
CCS(=O)c1ccc(-c2coc3ccc(-c4nnc(C)o4)cc23)cc1 (stereo not shown),0%,15%,33%,0%,17%,0%,2%,0%,5%,4%,0%,0%,3%,0%,0%,5%,0%,0%,0%,1%
CCc1ccc(-c2ccc3c(c2)-c2nn(C)cc2S(=O)(=O)N3C)cc1,0%,0%,0%,0%,0%,0%,23%,1%,0%,6%,3%,96.5%,0%,19%,0%,0%,0%,0%,0%,36%
COc1ccc(CNC(=O)NC2CCN(c3ccnc(Nc4ccc(F)cc4)n3)C2)cc1 (stereo not shown) [GSK1379706],12%,41%,0%,9%,6%,0%,28%,4%,6%,17%,9%,42%,0%,28%,50%,25%,43%,17%,16%,13%
CCn1c(-c2ccoc2)nc2cnccc21 [SB-733887],0%,0%,0%,0%,0%,0%,29%,2%,18%,0%,11%,6%,0%,0%,0%,19%,12%,2%,0%,16%
COC(=O)c1c(-c2ccccc2)c2cc(Br)ccc2c(=O)n1Cc1ccc(S(C)(=O)=O)cc1,0%,43%,10%,32%,5%,0%,28%,7%,0%,2%,20%,26%,0%,7%,19%,0%,0%,0%,10%,21%
Cc1ccc(-c2ccc3c(ccc4sc5c(c43)NC[C@@H](C)N=C5N(C)C)n2)cn1,3%,13%,0%,0%,1%,0%,31%,0%,0%,100%,0%,0%,0%,0%,0%,0%,0%,0%,0%,20%
Cc1nn2c(=O)cc(N3CCOCC3)nc2n1Cc1cccc(Cl)c1Cl [GSK2342769],0%,13%,0%,4%,0%,0%,45%,18%,0%,4%,16%,0%,0%,0%,0%,0%,0%,0%,2%,0%
Cn1c(=O)c(F)c(Nc2ccc(I)cc2F)c2c(=O)n(OC[C@H](O)CO)cnc21,0%,0%,19%,0%,0%,0%,0%,8%,1%,0%,22%,0%,28%,7%,3%,0%,0%,0%,14%,35%
CCn1c(-c2nonc2N)nc2ccccc21 [SB-693162/GW549034],0%,0%,0%,34%,11%,0%,0%,42%,0%,0%,48%,0%,18%,37%,23%,12%,25%,0%,0%,0%
O=C(Nc1n[nH]c2nc(-c3ccccc3)c(Cl)cc12)C1CC1 [SB-734909],6%,0%,12%,50%,0%,37%,19%,19%,93.2%,33%,37%,0%,12%,8%,0%,0%,11%,0%,0%,33%
Nc1n[nH]c2nnc(-c3ccccc3)c(-c3ccccc3)c12 [GW554060],0%,40%,0%,0%,0%,0%,12%,20%,0%,1%,16%,0%,0%,9%,10%,9%,5%,0%,0%,4%
COc1ccc(-n2cnc3c(N)ncnc32)cc1 [SKF-97236],1%,0%,24%,13%,6%,0%,16%,12%,52%,0%,0%,4%,0%,3%,0%,40%,3%,0%,0%,0%
CCC(=O)c1c(-c2ccccc2)c2cc(Cl)ccc2c(=O)n1Cc1cc(S(C)(=O)=O)n(CC(N)=O)n1,0%,0%,0%,0%,0%,0%,40%,0%,0%,0%,0%,0%,0%,32%,0%,0%,0%,0%,0%,32%
Nc1nc(-c2ccccc2F)c(-c2ccnc3ccccc23)s1 [GW560459],0%,33%,8%,0%,7%,0%,21%,0%,8%,1%,11%,20%,0%,16%,0%,3%,0%,7%,0%,1%
COc1cc2nccc(Nc3ccc(OCc4ccc(NC(C)=O)cc4)cc3)c2cc1OC.Cl [GW440135],0%,12%,0%,20%,0%,1%,15%,3%,0%,0%,13%,20%,0%,0%,0%,12%,0%,0%,0%,0%
CCC(=O)c1c(-c2ccccc2)c2cc(Cl)ccc2c(=O)n1Cc1cc(S(C)(=O)=O)n(CC(F)F)n1,0%,31%,0%,0%,0%,0%,7%,0%,47%,1%,0%,0%,0%,3%,0%,5%,0%,0%,0%,22%
